According to publication PMC5540273 (PLoS ONE, 2017):
Read-outs that look alike come from different tables or passages of the source.

Assays:
FGFR1 = settings: concentration: 1 μM,replicates: in singlicate; n = 1
FGFR2 = settings: concentration: 1 μM,replicates: in singlicate; n = 1
FGFR3 = settings: concentration: 1 μM,replicates: in singlicate; n = 1
FGFR4 = settings: concentration: 1 μM,replicates: in singlicate; n = 1
FGR = settings: concentration: 1 μM,replicates: in singlicate; n = 1
FLT1 = settings: concentration: 1 μM,replicates: in singlicate; n = 1
FLT3-autoinhibited = settings: concentration: 1 μM,replicates: in singlicate; n = 1
FLT3 = settings: concentration: 1 μM,replicates: in singlicate; n = 1
FLT4 = settings: concentration: 1 μM,replicates: in singlicate; n = 1
FRK = settings: concentration: 1 μM,replicates: in singlicate; n = 1
FYN = settings: concentration: 1 μM,replicates: in singlicate; n = 1
GAK = settings: concentration: 1 μM,replicates: in singlicate; n = 1
GCN2(Kin.Dom.2,S808G) = system: T1, GCN2(Kin.Dom.2,S808G); settings: concentration: 1 μM,replicates: in singlicate; n = 1
T1 construct: gene EIF2AK4

GRK1 = settings: concentration: 1 μM,replicates: in singlicate; n = 1
GRK2 = system: T2, GRK2; settings: concentration: 1 μM,replicates: in singlicate; n = 1
T2 construct: gene ADRBK1

GRK3 = system: T3, GRK3; settings: concentration: 1 μM,replicates: in singlicate; n = 1
T3 construct: gene ADRBK2

GRK4 = settings: concentration: 1 μM,replicates: in singlicate; n = 1
GRK7 = settings: concentration: 1 μM,replicates: in singlicate; n = 1
GSK3A = settings: concentration: 1 μM,replicates: in singlicate; n = 1
GSK3B = settings: n = 1
[1] = concentration: 1 μM,replicates: in singlicate
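Further: KINOMEscan kinase panel screen.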

Question: With `Cc1cccc2c(-c3ccncc3)c(-c3ccc(F)cc3)nn12.Cl` [GW461487] as the compound, how does the “%Inh” value (FGFR1) read?
Answer: 0%

Question: What about the “%Inh” value (FGFR2) of the same compound?
Answer: 33%

Question: And the “%Inh” value (FGFR3)?
Answer: 4%

Question: And the “%Inh” value (FGFR4)?
Answer: 9%

Question: And the “%Inh” value (FGR)?
Answer: 2%

Question: And the “%Inh” value (FLT1)?
Answer: 8%

Question: What about the “%Inh” value (FLT3-autoinhibited) of the same compound?
Answer: 0%

Question: And the “%Inh” value (FLT3)?
Answer: 0%

Question: And the “%Inh” value (FLT4)?
Answer: 0%

Question: And the “%Inh” value (FRK)?
Answer: 0%

Question: And the “%Inh” value (FYN)?
Answer: 4%

Question: What about the “%Inh” value (GAK) of the same compound?
Answer: 67%

Question: What about the “%Inh” value (GCN2(Kin.Dom.2,S808G)) of the same compound?
Answer: 1%

Question: And the “%Inh” value (GRK1)?
Answer: 0%

Question: What about the “%Inh” value (GRK2) of the same compound?
Answer: 0%

Question: What about the “%Inh” value (GRK3) of the same compound?
Answer: 21%

Question: What about the “%Inh” value (GRK4) of the same compound?
Answer: 100%

Question: What about the “%Inh” value (GRK7) of the same compound?
Answer: 0%

Question: And the “%Inh” value (GSK3A)?
Answer: 12%

Question: And the “%Inh” value (GSK3B; [1])?
Answer: 10%

Question: Which results are given for `CCN1CCN(CCCC(=O)Nc2n[nH]c3nc(-c4ccc(O)cc4)c(Br)cc23)CC1` [SB-731579]?
Answer: %Inh (FGFR1): 0%; %Inh (FGFR2): 0%; %Inh (FGFR3): 0%; %Inh (FGFR4): 0%; %Inh (FGR): 0%; %Inh (FLT1): 0%; %Inh (FLT3-autoinhibited): 0%; %Inh (FLT3): 61%; %Inh (FLT4): 0%; %Inh (FRK): 0%; %Inh (FYN): 4%; %Inh (GAK): 0%; %Inh (GCN2(Kin.Dom.2,S808G)): 0%; %Inh (GRK1): 0%; %Inh (GRK2): 0%; %Inh (GRK3): 25%; %Inh (GRK4): 21%; %Inh (GRK7): 0%; %Inh (GSK3A): 99.5%; %Inh (GSK3B; 1 µM): 98.5%

Question: What does the source list for `Cn1ccc2ncnc(Oc3ccc(NC(=O)Nc4ccnc(C(F)(F)F)c4)c(Cl)c3)c21`?
Answer: %Inh (FGFR2): 5%; %Inh (FGFR3): 0%; %Inh (FGFR4): 0%; %Inh (FGR): 2%; %Inh (FLT1): 94.5%; %Inh (FLT3-autoinhibited): 0%; %Inh (FLT3): 64%; %Inh (FLT4): 97.4%; %Inh (FRK): 2%; %Inh (FYN): 0%; %Inh (GAK): 0%; %Inh (GCN2(Kin.Dom.2,S808G)): 10%; %Inh (GRK1): 0%; %Inh (GRK2): 0%; %Inh (GRK3): 29%; %Inh (GRK4): 100%; %Inh (GRK7): 0%; %Inh (GSK3A): 11%; %Inh (GSK3B; [1]): 0%

Question: With `O=C(Nc1cccc(Oc2ccc3nccn3n2)c1)Nc1cccc(C(F)(F)F)c1` as the compound, how does the “%Inh” value (FGFR1) read?
Answer: 29%

Question: And the “%Inh” value (FGFR2)?
Answer: 4%

Question: And the “%Inh” value (FGFR3)?
Answer: 0%

Question: And the “%Inh” value (FGFR4)?
Answer: 0%

Question: What about the “%Inh” value (FGR) of the same compound?
Answer: 18%

Question: And the “%Inh” value (FLT1)?
Answer: 93.2%

Question: What about the “%Inh” value (FLT3-autoinhibited) of the same compound?
Answer: 0%

Question: And the “%Inh” value (FLT3)?
Answer: 59%

Question: What about the “%Inh” value (FLT4) of the same compound?
Answer: 99%

Question: What about the “%Inh” value (FRK) of the same compound?
Answer: 77%

Question: And the “%Inh” value (FYN)?
Answer: 31%

Question: What about the “%Inh” value (GAK) of the same compound?
Answer: 4%

Question: What about the “%Inh” value (GCN2(Kin.Dom.2,S808G)) of the same compound?
Answer: 27%

Question: And the “%Inh” value (GRK1)?
Answer: 0%

Question: And the “%Inh” value (GRK2)?
Answer: 0%

Question: And the “%Inh” value (GRK3)?
Answer: 0%

Question: What about the “%Inh” value (GRK4) of the same compound?
Answer: 1%

Question: What about the “%Inh” value (GRK7) of the same compound?
Answer: 0%

Question: What about the “%Inh” value (GSK3A) of the same compound?
Answer: 0%

Question: What about the “%Inh” value (GSK3B; [1]) of the same compound?
Answer: 0%

Question: For `C[C@@H]1CNc2c(sc3ccc4nc(-c5ccncc5)ccc4c23)C(=O)N1`, which “%Inh” value (FGFR1) is on record?
Answer: 9%

Question: What about the “%Inh” value (FGFR2) of the same compound?
Answer: 0%

Question: What about the “%Inh” value (FGFR3) of the same compound?
Answer: 0%

Question: And the “%Inh” value (FGFR4)?
Answer: 26%

Question: And the “%Inh” value (FGR)?
Answer: 40%

Question: What about the “%Inh” value (FLT1) of the same compound?
Answer: 3%

Question: What about the “%Inh” value (FLT3-autoinhibited) of the same compound?
Answer: 0%

Question: What about the “%Inh” value (FLT3) of the same compound?
Answer: 0%

Question: And the “%Inh” value (FLT4)?
Answer: 4%

Question: What about the “%Inh” value (FRK) of the same compound?
Answer: 10%

Question: And the “%Inh” value (FYN)?
Answer: 0%

Question: What about the “%Inh” value (GAK) of the same compound?
Answer: 13%

Question: And the “%Inh” value (GCN2(Kin.Dom.2,S808G))?
Answer: 0%

Question: And the “%Inh” value (GRK1)?
Answer: 34%

Question: And the “%Inh” value (GRK2)?
Answer: 18%

Question: What about the “%Inh” value (GRK3) of the same compound?
Answer: 0%

Question: What about the “%Inh” value (GRK4) of the same compound?
Answer: 2%

Question: What about the “%Inh” value (GRK7) of the same compound?
Answer: 29%

Question: And the “%Inh” value (GSK3A)?
Answer: 0%

Question: And the “%Inh” value (GSK3B; [1])?
Answer: 3%

Question: What does the source list for `Cc1ccc(C(=O)Nc2ccc(Oc3ccc4nc(NC(=O)C5CC5)cn4c3)c(F)c2)c(=O)n1-c1ccccc1`?
Answer: %Inh (FGFR1): 0%; %Inh (FGFR2): 23%; %Inh (FGFR3): 11%; %Inh (FGFR4): 1%; %Inh (FGR): 91%; %Inh (FLT1): 67%; %Inh (FLT3-autoinhibited): 62%; %Inh (FLT3): 98.5%; %Inh (FLT4): 100%; %Inh (FRK): 64%; %Inh (FYN): 31%; %Inh (GAK): 0%; %Inh (GCN2(Kin.Dom.2,S808G)): 72%; %Inh (GRK1): 0%; %Inh (GRK2): 0%; %Inh (GRK3): 0%; %Inh (GRK4): 13%; %Inh (GRK7): 0%; %Inh (GSK3A): 39%; %Inh (GSK3B; [1]): 0%

Question: For `COc1cc2ncn(-c3cc(OCC4CCCCC4)c(C(N)=O)s3)c2cc1OC` [GSK204559], which “%Inh” value (FGFR1) is on record?
Answer: 26%

Question: What about the “%Inh” value (FGFR2) of the same compound?
Answer: 3%

Question: What about the “%Inh” value (FGFR3) of the same compound?
Answer: 12%

Question: What about the “%Inh” value (FGFR4) of the same compound?
Answer: 9%

Question: And the “%Inh” value (FGR)?
Answer: 29%

Question: And the “%Inh” value (FLT1)?
Answer: 44%

Question: What about the “%Inh” value (FLT3-autoinhibited) of the same compound?
Answer: 0%

Question: What about the “%Inh” value (FLT3) of the same compound?
Answer: 0%

Question: What about the “%Inh” value (FLT4) of the same compound?
Answer: 66%

Question: What about the “%Inh” value (FRK) of the same compound?
Answer: 4%

Question: And the “%Inh” value (FYN)?
Answer: 29%

Question: And the “%Inh” value (GAK)?
Answer: 79%

Question: What about the “%Inh” value (GCN2(Kin.Dom.2,S808G)) of the same compound?
Answer: 6%

Question: What about the “%Inh” value (GRK1) of the same compound?
Answer: 23%

Question: And the “%Inh” value (GRK2)?
Answer: 7%

Question: And the “%Inh” value (GRK3)?
Answer: 40%

Question: What about the “%Inh” value (GRK4) of the same compound?
Answer: 27%

Question: What about the “%Inh” value (GRK7) of the same compound?
Answer: 98%

Question: What about the “%Inh” value (GSK3A) of the same compound?
Answer: 0%

Question: What about the “%Inh” value (GSK3B; [1]) of the same compound?
Answer: 0%

Question: How did the “%Inh” value (FGFR1) turn out when `C[C@@H]1CCN(C(=O)N2CCCC2)C[C@@H]1N(C)c1ncnc2[nH]ccc12` was run?
Answer: 13%

Question: What about the “%Inh” value (FGFR2) of the same compound?
Answer: 9%

Question: What about the “%Inh” value (FGFR3) of the same compound?
Answer: 20%

Question: What about the “%Inh” value (FGFR4) of the same compound?
Answer: 3%

Question: And the “%Inh” value (FGR)?
Answer: 29%

Question: And the “%Inh” value (FLT1)?
Answer: 21%

Question: And the “%Inh” value (FLT3-autoinhibited)?
Answer: 18%

Question: And the “%Inh” value (FLT3)?
Answer: 38%

Question: And the “%Inh” value (FLT4)?
Answer: 6%

Question: And the “%Inh” value (FRK)?
Answer: 0%

Question: What about the “%Inh” value (FYN) of the same compound?
Answer: 59%

Question: What about the “%Inh” value (GAK) of the same compound?
Answer: 0%

Question: And the “%Inh” value (GCN2(Kin.Dom.2,S808G))?
Answer: 1%

Question: And the “%Inh” value (GRK1)?
Answer: 17%

Question: What about the “%Inh” value (GRK2) of the same compound?
Answer: 25%

Question: What about the “%Inh” value (GRK3) of the same compound?
Answer: 36%

Question: And the “%Inh” value (GRK4)?
Answer: 17%

Question: And the “%Inh” value (GRK7)?
Answer: 8%

Question: What about the “%Inh” value (GSK3A) of the same compound?
Answer: 2%

Question: And the “%Inh” value (GSK3B; [1])?
Answer: 26%
